12-LOX inh = Primary qHTS assay for inhibitors of human arachidonate 12S-lipoxygenase (ALOX12): Round 2; Polyunsaturated fatty acid lipoxygenase ALOX12 (Homo sapiens), P18054; purified 12hLO, xylenol orange hydroperoxide absorbance; Potency, µM (series often up to 108 µM), without a hit: at the top dose activity change, negative = inhibition, hits mostly inhibitors; hit rate 1.1% among 580,000; AID 1671190, 2021; further: on the % scale 0 is the no-effect control and ±100 the full control effect
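Purified human 12hLO at 150 nM in 25 mM Hepes, 0.01% Triton X-100, pH 7.0, preincubated 15 min at room temperature with compound. Reaction started with 40 uM arachidonic acid, 30 min at room temperature. Hydroperoxide measured by Fe-xylenol orange, 573/405 nm absorbance ratio.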
BAZ2B block = qHTS Assay for Inhibitors of BAZ2B | Bromodomain adjacent to zinc finger domain protein 2B (Homo sapiens), Q9UIF8 | Potency, µM (series often up to 114 µM), for the others: at the highest dose activity change, negative = inhibition, actives largely listed as inhibitors | AlphaScreen BAZ2B-H3K14Ac peptide displacement | hit rate 4.4% among 360,000; further: on the % scale 0 is the no-effect control and ±100 the full control effect; nearly all actives have a fitted effect of over 60% in size
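Multi-concentration screen (max 110 uM) measuring displacement of acetylated histone H3 peptide from BAZ2B by AlphaScreen, using 50 nM protein, 50 nM peptide and 10 ug/mL streptavidin donor plus Ni-chelate acceptor beads.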
HP1b chromo inh = HTS for Inhibitors of HP1-beta Chromodomain Interactions with Methylated Histone Tails; Chromobox protein homolog 1 (Homo sapiens), P83916; AlphaScreen HP1-beta / biotin-H3K9me3 peptide binding; Potency, µM (highest dose often 114 µM), without a hit: at the top dose activity change, negative = inhibition, actives largely listed as inhibitors; hit rate 0.56% among 390,000; further: nearly all actives have a fitted effect of over 70% in size
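AlphaScreen: HP1-beta (50 nM) preformed 30 min with biotin-H3(1-18)K9me3 peptide (50 nM) in PBS pH 7.4, 0.01% Tween-20. Compound added for 30 min at RT, then streptavidin donor/nickel chelate acceptor beads (10 ug/mL) for 30 min.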
G9a inh = qHTS Assay for Inhibitors of Histone Lysine Methyltransferase G9a; hit rate 8.8% among 350,000; G9a H3K9 monomethylation, AlphaScreen, 2 h; Histone-lysine N-methyltransferase EHMT2 (Homo sapiens), Q96KQ7; Potency, µM (titrated, usually from 102 µM), for the others: at the top dose activity, negative = inhibition, actives largely listed as inhibitors; further: on the % scale 0 is the no-effect control and ±100 the full control effect; nearly all actives have a fitted effect of over 75% in size
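Enzyme 20 nM + cpd, 15 min RT; add b-H3K9 pep 500 nM / SAM 20 uM; 2 h RT; anti-H3K9me1 Ab 0.5 ug/mL + SA donor / anti-rabbit acceptor beads 20 ug/mL each, 10 min; AlphaScreen read.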
PLK1 PBD inh = qHTS for Inhibitors of PLK1-PDB (polo-like kinase 1 - polo-box domain): Primary Screen. Serine/threonine-protein kinase PLK1 (Homo sapiens), P53350. Plk1 PBD binding of FITC phosphopeptide, fluorescence polarization. Potency, µM, for inactives: max response, negative = inhibition, actives largely listed as inhibitors. hit rate 2.8% among 360,000. AID 720504, 2013; further: series mostly up to about 57 µM; on the % scale 0 is the no-effect control and ±100 the full control effect; nearly all actives have a fitted effect of over 65% in size
Target sequence (P53350 whole entry, looked up, the tested form may be a part): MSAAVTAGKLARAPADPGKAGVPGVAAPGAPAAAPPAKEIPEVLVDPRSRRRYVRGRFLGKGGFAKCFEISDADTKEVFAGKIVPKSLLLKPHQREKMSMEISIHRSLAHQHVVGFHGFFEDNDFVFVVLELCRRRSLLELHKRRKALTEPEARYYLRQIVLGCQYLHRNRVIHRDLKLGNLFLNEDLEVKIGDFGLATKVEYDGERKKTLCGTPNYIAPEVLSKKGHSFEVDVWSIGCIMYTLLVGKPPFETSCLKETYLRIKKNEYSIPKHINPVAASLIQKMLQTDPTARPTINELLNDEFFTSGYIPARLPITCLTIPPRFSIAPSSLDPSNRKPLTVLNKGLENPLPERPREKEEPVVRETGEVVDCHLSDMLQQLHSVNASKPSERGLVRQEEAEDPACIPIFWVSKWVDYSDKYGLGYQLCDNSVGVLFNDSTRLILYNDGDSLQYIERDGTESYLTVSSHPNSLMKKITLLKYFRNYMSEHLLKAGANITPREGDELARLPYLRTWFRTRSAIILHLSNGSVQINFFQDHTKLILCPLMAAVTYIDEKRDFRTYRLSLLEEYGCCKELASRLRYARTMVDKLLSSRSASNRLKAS
JMJD2A Tudor inh = qHTS Assay for Inhibitors of JMJD2A-Tudor Domain; Lysine-specific demethylase 4A (Homo sapiens), O75164; AlphaScreen JMJD2A-Tudor / H3K4me3 peptide binding; Potency, µM (titrated, usually from 114 µM), for inactives: top-dose activity change, negative = inhibition, hits mostly inhibitors; hit rate 4.4% among 390,000; AID 504339, 2011; further: on the % scale 0 is the no-effect control and ±100 the full control effect; nearly all actives have a fitted effect of over 50% in size
Active calls of the source: *; ? = inconclusive; . = no result shown; [ ] = remark or other dose. Sampled rows, rich in hits. Any-hit rate of the full collection: about 9%. The call rests on the fitted dose curve; in most records, active means well fitted curve in the direction sought with a large enough effect; inconclusive means small, poorly fitted or top-dose-only effect, or another doubt; inactive means no such curve, though single readings can be large; an effect the other way counts as inactive or inconclusive. Potency means the concentration at half of the fitted maximal effect.

SMILES | 12-LOX inh | BAZ2B block | HP1b chromo inh | G9a inh | PLK1 PBD inh | JMJD2A Tudor inh
COc1cc2nc(Cl)nc(N3CCCCC3)c2cc1OC | -6% | -16% | 21% | 4%[59 µM] | -12% | -8%
CC1(C(=O)Nc2ccc3c(c2)OCCO3)CC1(Cl)Cl (configuration not stated) | -24% | -10% | 47% | -10% | 0% | 1%
CCn1c(SCC(N)=O)nnc1-c1ccco1 | 1% | 10% | 12% | 9% | -3% | -7%
COc1ccccc1-c1ccc2c(c1)[C@@H]1C[C@H]3[C@@H](CN1CC2)[C@H](C)ON3C | -16% | . | . | . | . | .
COn1c(SC2CCCCC2)nc2ccccc2c1=O | ? | 43% | 78% | 22µM* | -21% | 27%
CCOP(=O)(OCC)c1nc(-c2ccc([N+](=O)[O-])cc2)oc1NCc1ccccc1 | -41% | . | . | . | . | .
O=C(NCc1n[nH]c(=S)n1-c1ccc(F)cc1)c1ccc(S(=O)(=O)N2CCCC2)cc1 | ? | -3% | 19% | ? | -5% | 28µM*
COc1ccc(/C=C(\NC(=O)c2ccccc2)C(=O)NCc2cccnc2)cc1 | -5% | 19% | 15% | -12% | 0% | -7%
CCCc1cc(-c2n[nH]c(=S)n2CC)cs1 | ? | -37% | -20% | ? | ? | 3.5µM*
Cc1c(NC(=O)C(=O)/C=C(/O)c2ccccc2)c(=O)n(-c2ccccc2)n1C | -6% | 50µM* | 14% | 8.9µM* | 28% | 20µM*
CC(=O)c1ccc(N2C(=O)C3C(C2=O)C(C(=O)c2ccc(Cl)cc2)N2CCCC32)cc1 (configuration not stated) | 0% | ? | -16% | ? | 11µM* | -18%[11.4 µM]
CCCOc1cccc(C2/C(=C(/O)c3ccc(F)cc3)C(=O)C(=O)N2CCN(C)C)c1 (configuration not stated) | ? | -3% | -3% | ? | ? | 79µM*
CC(=O)c1cccc(OCC(=O)N(C)CC(=O)NCc2ccco2)c1 | 12% | . | ? | . | ? | 22µM*
CCN(C[C@H]1N[C@@](Cc2ccccc2)(C(=O)OC)[C@H]2C(=O)N(Cc3ccccc3)C(=O)[C@@H]12)C(=O)NC(C)C | 11% | . | 32% | . | -4% | -10%
Cc1ccc(C(CCN(Cc2ccccc2)C(=O)c2ccco2)c2ccco2)cc1 (configuration not stated) | ? | 32µM* | -5% | 50µM* | -26% | 20µM*
COc1ccc(N=Nc2ccc(O)c3ncccc23)cc1 | ? | 6.3µM* | -19% | -7%[59 µM] | -4% | 22µM*
NC(=O)c1[nH]cnc1N=NN(CCO)Cc1ccccc1 | 1% | . | . | . | -2% | .
CCC(=O)N1CCc2cc(Br)cc(S(=O)(=O)N3CCCCC3CC)c21 (configuration not stated) | -7% | -13% | 58% | -12% | -10% | -9%
CN1CCN(c2ncc3nc(-c4ccc(Cl)cc4)c(=O)n(C4CC4)c3n2)CC1 | ? | . | . | 7%[12.7 µM] | . | .
CCCCn1c(C)cc2c(c1=O)C1O[C@](c3ccc(OC)cc3)(Cc3cc(OC)c(OC)cc31)O2 | . | -34%[22.9 µM] | . | -4%[2.33 µM] | . | .
COc1ccc(-c2cn3nc4c(nc3n2)CCCC4)cc1 | ? | 7% | 78% | 79µM* | ? | 18%
Brc1cccc(OCCCN2CCCCCC2)c1 | -27% | 50µM* | ? | 10µM* | -8% | 22µM*
CC1CCN(C(=O)c2cc(-c3ccco3)on2)CC1 | ? | 0% | 1% | ? | -11% | -13%
COc1ccc(NC(=S)N2CCC(c3ccc(C)cc3)C2)cc1 (configuration not stated) | ? | -19% | 37% | 6% | -4% | -18%
CC(=O)N1CCc2c(sc(NC(=O)Cc3ccccc3)c2C#N)C1 | -21% | -2% | 43% | -4%[59 µM] | -4% | 3%
SMILES | 12-LOX inh | BAZ2B block | HP1b chromo inh | G9a inh | PLK1 PBD inh | JMJD2A Tudor inh
CC(=O)Nc1ccc(SCc2ncc(-c3ccccc3)o2)cc1 | -51% | -19% | 9% | 50µM* | 13µM* | -21%
O=C(Nc1cccc2[nH]ncc12)NS(=O)(=O)c1ccccc1 | 0% | ? | 37% | 40µM* | -5% | -5%
O=C(CC1(O)C(=O)Nc2ccccc21)c1cccc(-n2cccc2)c1 (configuration not stated) | 10% | 50µM* | 0% | ? | -5% | ?
CCCCN1C(=O)/C(=C/C=C2\SCCN2C)SC1=S | ? | 10µM* | 28µM* | 13µM* | 49% | 35µM*
NC(=S)N/N=C/c1cccc(O)c1O | ? | 8.9µM* | 26% | ? | -3% | 28µM*
CCOc1cc(CNCCCN2CCOCC2)ccc1OCC(=O)Nc1cccc2ccccc12 | -19% | -6% | 27% | ? | -8% | -22%
O=C1OCC/C1=C\c1ccc2c(c1)OCO2 | 0% | 4% | 23% | -49%[2.33 µM] | -17% | -15%
COc1ccc(NC(=O)C(Cc2c[nH]c3ccccc23)NC(=O)OC(C)(C)C)cc1 (configuration not stated) | -28% | ? | -6% | -37%[59 µM] | . | -34%
CC1OC2(C)OC(=N)C1(C#N)C(C#N)(C#N)C2c1ccccc1 (configuration not stated) | ? | -18% | 23% | -6%[59 µM] | -15% | -6%
O=c1c2cc([N+](=O)[O-])ccc2sn1-c1ccccc1 | 0.25µM* | . | . | . | 2.7µM* | .
N#Cc1ccccc1S(=O)(=O)N1CCN(c2nc(-c3cccnc3)nc3ccccc23)CC1 | -20% | 14% | 12% | 50µM* | 7% | ?
COc1ccc2c(c1)CCC/C2=N\NC(=O)c1ccoc1C | 4% | -2% | 7% | -1%[59 µM] | 0% | -6%
Cc1cc2ccccn2c1C(=O)c1nc(NCc2ccccc2)ncc1Cl | -12% | ? | 34% | -37% | -4% | ?
CCOc1ccc(C(=O)Nc2ccc3c(c2)OCCO3)cc1Br | -28% | -12% | -14% | -3%[59 µM] | . | -20%

Assay outcomes (PubChem)
